Common to all, as to assay type: functional
Assay [1] concerns Plasmodium falciparum. Put plainly: GSK_TCMDC: Inhibition of Plasmodium falciparum 3D7 in whole red blood cells, using parasite LDH activity as an index of growth. Test compounds present at 2uM.
Assay [2] has as its system Plasmodium falciparum. Description: GSK_TCMDC: Inhibition of Plasmodium falciparum Dd2 in whole red blood cells, using parasite LDH activity as an index of growth. Test compounds present at 2uM.
Assay [3] concerns HepG2. Description: GSK_TCMDC: Percent inhibition of human HepG2 cell line. Test compounds present at 10uM.

Usually Inhibition stands for the share of the control response that was lost under treatment. The low end stands for little suppression, the high end for strong suppression. In the case of `CCN(CC)CCCC(C)Nc1c(-c2ccc(C)cc2)cnc2ccccc12` (configuration not stated), the values for the Inhibition in assay [1], in assay [2] and in assay [3] were 85%, 65% and 8%, respectively.

Take `CC1CCCC(NCc2c(O)ccc3ccccc23)C1.Cl` (configuration not stated): the Inhibition in assay [1] worked out at 93%; in assay [2], 25%; in assay [3], 10%.

Regarding `Cc1ccc(F)cc1S(=O)(=O)NCC(C)c1ccc(NC(=O)Nc2cccc(F)c2)cc1` (configuration not stated), the Inhibition in assay [1] is on record as 95%; in assay [2], 5%; in assay [3], 20%.

Turning to `Cc1[nH]c(C)c(-c2ccc(-c3ccccc3Cl)nc2)c(=O)c1Cl`, the Inhibition is on record as 98% in assay [1], 97% in assay [2] and 0% in assay [3].

As to `O=C(Nc1cccc(-c2nn3ccccc3c2-c2ccnc(Nc3cccc(-c4cnco4)c3)n2)c1)C1CCCCC1`, the Inhibition came to 95% in assay [1], 99% in assay [2] and 71% in assay [3].

As for `Cc1cccc2nc(-c3cccc(-c4cccc(NC(=O)Cc5ccc[n+]([O-])c5)c4)c3)[nH]c12`, the Inhibition in assay [1] is 100%; in assay [2], 99%; in assay [3], 0%.

`CCOc1cc(C)ccc1C1CCN(CCCCNC(=O)c2coc(-c3ccc(Cl)cc3)c2)CC1.Cl`: the Inhibition in assay [1] is listed as 92%; in assay [2], 30%; in assay [3] it was 34%.

Regarding `CCn1c(-c2nonc2N)nc2c(-c3cccc(NC(=O)Nc4cccc(C#N)c4)c3)ncc(OCCCN)c21.O=C(O)C(F)(F)F`, the Inhibition in assay [1] is 92%; in assay [2], 80%; in assay [3], 37%.

Consider `O=[N+]([O-])c1ccc2c(c1)c1ccccc1n2Cc1ccccc1O`, for which the Inhibition in assay [1] worked out at 93%; in assay [2], 84%; in assay [3], 0%.

In the case of `COc1ccc(CCNCCCCCCNCCc2ccc(Cl)c3ccccc23)cc1OC.Cl`, the Inhibition in assay [1] turned out to be 100%; in assay [2], 28%; in assay [3], 100%.

Consider `CN1CCC(N(Cc2ccc(-c3ccc(C(F)(F)F)cc3)cc2)C(=O)Cn2c(SCc3cccc(F)c3F)cc(=O)c3c2CCC3)CC1.O=C(O)C(O)C(O)C(=O)O`, for which the Inhibition in assay [1] was found to be 89%; in assay [2], 83%; in assay [3], 50%.

Regarding `CCCNCc1ccc(-c2ccc(CN(CCOC)C(=O)c3cccc(C#N)c3)cc2)nc1.O=C(O)C(F)(F)F`, the Inhibition in assay [1] is 84%; in assay [2] it was 14%; in assay [3] it was 0%.

As for `FC(F)(F)c1ccc2[nH]c(-c3ccc(-c4ccc(CNCC5CCCO5)cc4)s3)nc2c1.O=C(O)C(F)(F)F` (configuration not stated), the figures for the Inhibition in assay [1], in assay [2] and in assay [3] were 100%, 98% and 47%, respectively.

Regarding `O=C(Cc1c[nH]cn1)Nc1cccc(-c2ccc(-c3nc4cc(F)ccc4[nH]3)cc2)c1`, the Inhibition in assay [1] is on record as 100%; in assay [2], 84%; in assay [3] it was 4%.

As for `Cc1ccc(CNC(=O)[C@H](CC(C)C)Nc2cc(C)nc(Nc3ccccc3)n2)cc1.O=C(O)C(F)(F)F`, the Inhibition in assay [1] was found to be 97%; in assay [2] it was 19%; in assay [3] it was 12%.

For the compound `CC(C)NCc1cccc(-c2ccc(NC(=O)c3cccc(C#N)c3)cc2)c1.O=C(O)C(F)(F)F`, the Inhibition in assay [1] turned out to be 100%; in assay [2], 95%; in assay [3], 22%.

With `CCNc1cc(C)nc(Nc2ccc(NC(=O)c3c(F)cccc3Cl)cc2)n1`, the figures for the Inhibition in assay [1], in assay [2] and in assay [3] were 100%, 89% and 49%, respectively.

`O=C(Nc1ccc(C(=O)Oc2ccc3ccccc3c2)cc1)N[C@@H](Cc1ccc(O)cc1)C(=O)NC1CCN(Cc2ccc(O)cc2)C1.O=C(O)C(F)(F)F` (some centres not stated): the values for the Inhibition in assay [1], in assay [2] and in assay [3] were 86%, 1% and 1%, respectively.

With `Oc1ccccc1N1CCN(c2ccc(-c3nc4ccccc4[nH]3)cn2)CC1`, the Inhibition in assay [1] is recorded as 97%; in assay [2], 50%; in assay [3], 0%.

Consider `Brc1cccc(Nc2nccc(Nc3ccc(Oc4ccccc4)cc3)n2)c1.Cl`, for which the results for the Inhibition in assay [1], in assay [2] and in assay [3] were 89%, 5% and 0%, respectively.

As for `COc1ccc2nccc(NC(=O)C3CCC(NCc4cnc(SC)c([N+](=O)[O-])c4)CC3)c2n1.Cl` (configuration not stated), the Inhibition in assay [1] is listed as 89%; in assay [2], 44%; in assay [3] it was 8%.

For `COc1ccc(NC(=O)c2cc(-c3ccc(NC(C)=O)cc3)cnc2N)cc1`, the Inhibition stood at 98% in assay [1], 5% in assay [2] and 10% in assay [3].

For the compound `CCS(=O)(=O)N1CCN(c2nc(-c3ccccc3)nc(COC)c2Cc2ccccc2F)CC1`, the Inhibition turned out to be 82% in assay [1], 34% in assay [2] and 0% in assay [3].

For the compound `COc1cc(C)c(NC(=O)c2cccc3c(=O)c(C)c(-c4ccccc4)oc23)cc1OC`, the values for the Inhibition in assay [1], in assay [2] and in assay [3] were 86%, 32% and 96%, respectively.

With `N#Cc1ccc(N2CCN(Cc3cccc(-c4cccc(-c5nc6cc(C(F)(F)F)ccc6[nH]5)c4)c3)CC2)nc1.O=C(O)C(F)(F)F`, the values for the Inhibition in assay [1], in assay [2] and in assay [3] were 99%, 50% and 15%, respectively.

Turning to `CC(=O)Nc1ccc(CNCCc2ccc(NC(=O)c3cc(Cl)cc(Cl)c3)cc2)cc1`, the figures for the Inhibition in assay [1], in assay [2] and in assay [3] were 100%, 31% and 10%, respectively.

Turning to `O=c1cc(NCCCNC2CCOc3c(Cl)cccc32)[nH]c2ccccc12` (configuration not stated), the Inhibition in assay [1] was 96%; in assay [2], 27%; in assay [3] it was 0%.

Consider `CCOC(=O)c1cc2c(CCN3C(=O)c4ccccc4C3=O)cn(C)c2cc1-c1ccncc1`, for which the Inhibition in assay [1] was 100%; in assay [2], 90%; in assay [3] it was 99%.

Turning to `Cc1ncccc1C(=O)Nc1cccc(-c2cccc(-c3nc4cc(C(F)(F)F)ccc4[nH]3)c2)c1`, the Inhibition in assay [1] was found to be 96%; in assay [2], 30%; in assay [3] it was 34%.

These data come from ChEMBL document CHEMBL1157539, “Thousands of chemical starting points for antimalarial lead identification” (Nature, 2010).
